The values that follow come from the supplement of paper PMC6089552.

The subject of the test is A673/TR/shEF. Kind of test: cell viability (LOESS-normalised, relative to median of negative controls) (log2 ratio); higher = more viable cells (less compound effect), active = hit call of the paper (over 3 MAD below the median). The following applies: treatment time: 72 h. The essentials: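 Doxycycline, present or absent from 24 h before compounds, was used to induce EWS-FLI1 shRNA knockdown in A673/TR/shEF Ewing sarcoma cells at 1,500 per well in 384-well plates. Cells then received library compounds at two or more concentrations, or DMSO controls, for three days. Viability was measured by CellTiter-Glo luminescence on an Envision reader, and per-plate LOESS correction, division by the negative-control median and log2 transformation followed.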

Setting [1] is: 0.25 µM, library screen: screen2, EWS-FLI1 expression: high (no doxycycline).
Setting [2] is: 0.25 µM, library screen: screen2, EWS-FLI1 expression: low (doxycycline-induced shRNA knockdown).
Where [3] appears, read: 2.5 µM, library screen: screen2, EWS-FLI1 expression: high (no doxycycline).
Where [4] appears, read: 2.5 µM, library screen: screen2, EWS-FLI1 expression: low (doxycycline-induced shRNA knockdown).
Where [5] appears, read: 0.25 µM, library screen: screen1, EWS-FLI1 expression: high (no doxycycline).
Setting [6] is: 0.25 µM, library screen: screen1, EWS-FLI1 expression: low (doxycycline-induced shRNA knockdown).
The mark [7] stands for this setting: 2.5 µM, library screen: screen1, EWS-FLI1 expression: high (no doxycycline).
[8] abbreviates: 2.5 µM, library screen: screen1, EWS-FLI1 expression: low (doxycycline-induced shRNA knockdown).
Where [9] appears, read: 0.103 µM, library screen: screen3, EWS-FLI1 expression: high (no doxycycline).
[10] abbreviates: 0.103 µM, library screen: screen3, EWS-FLI1 expression: low (doxycycline-induced shRNA knockdown).
The mark [11] stands for this setting: 0.308 µM, library screen: screen3, EWS-FLI1 expression: high (no doxycycline).
The mark [12] stands for this setting: 0.308 µM, library screen: screen3, EWS-FLI1 expression: low (doxycycline-induced shRNA knockdown).
Setting [13] is: 0.926 µM, library screen: screen3, EWS-FLI1 expression: high (no doxycycline).
Where [14] appears, read: 0.926 µM, library screen: screen3, EWS-FLI1 expression: low (doxycycline-induced shRNA knockdown).
The mark [15] stands for this setting: 2.8 µM, library screen: screen3, EWS-FLI1 expression: high (no doxycycline).
Setting [16] is: 2.8 µM, library screen: screen3, EWS-FLI1 expression: low (doxycycline-induced shRNA knockdown).
[17] abbreviates: 8.3 µM, library screen: screen3, EWS-FLI1 expression: high (no doxycycline).
Setting [18] is: 8.3 µM, library screen: screen3, EWS-FLI1 expression: low (doxycycline-induced shRNA knockdown).
Where [19] appears, read: 25 µM, library screen: screen3, EWS-FLI1 expression: high (no doxycycline).
Setting [20] is: 25 µM, library screen: screen3, EWS-FLI1 expression: low (doxycycline-induced shRNA knockdown).

The whole screen tested about 3,200 compounds, of which about 300 (9.4%) showed activity. This excerpt belongs to a sample that is enriched for actives. A number with no mark means an inactive call.

With `CN1C(=O)CCC1c1cccnc1` (stereo not given), the “cell viability (log2)” value under setting [1] was 0.264, the “cell viability (log2)” value under setting [2] is 0.181, the “cell viability (log2)” value under setting [3] was 0.161 and the “cell viability (log2)” value under setting [4] was 0.0586.

As for `CN[C@H](Cc1ccccc1)C(=O)N1CCC[C@H]1C(=O)N[C@@H](Cc1c[nH]c2ccccc12)C(=O)C(F)(F)C(F)(F)F`, the “cell viability (log2)” value is, setting by setting: under setting [1], 0.168; under setting [2], 0.0679; under setting [3], 0.0864; under setting [4], 0.0322.

Take `C[C@H](CCC(=O)O)[C@H]1CC[C@H]2[C@@H]3C[C@H](O)C4C[C@H](O)CC[C@]4(C)[C@H]3CC[C@]12C` (stereo not given in full): the “cell viability (log2)” value by setting is: under setting [5], 0.0369; under setting [6], -0.0168; under setting [7], 0.0626; under setting [8], -0.0216.

In the case of `CO[C@H]1C[C@@H]2CC[C@@H](C)[C@@](O)(O2)C(=O)C(=O)N2CCCC[C@H]2C(=O)O[C@H]([C@H](C)C[C@@H]2CC[C@@H](OC(=O)C(C)(CO)CO)[C@H](OC)C2)CC(=O)[C@H](C)/C=C(\C)[C@@H](O)[C@@H](OC)C(=O)[C@H](C)C[C@H](C)/C=C/C=C/C=C/1C`, the “cell viability (log2)” value under setting [9] was -0.862 (active); the “cell viability (log2)” value under setting [10] is -0.712 (active); the “cell viability (log2)” value under setting [11] was -0.972 (active); the “cell viability (log2)” value under setting [12] was -0.713 (active); the “cell viability (log2)” value under setting [13] is -0.859 (active); the “cell viability (log2)” value under setting [14] was -0.683 (active). For the same compound, the “cell viability (log2)” value is, setting by setting: under setting [15], -0.839 (active); under setting [16], -0.886 (active); under setting [17], -0.828 (active); under setting [18], -0.678 (active); under setting [19], -0.905 (active); under setting [20], -0.717 (active).

Consider `CO[C@H]1CC2CC[C@@H](C)[C@@](O)(O2)C(=O)C(=O)N2CCCC[C@H]2C(=O)O[C@H]([C@H](C)C[C@@H]2CC[C@@H](OP(C)(C)=O)[C@H](OC)C2)CC(=O)[C@H](C)/C=C(\C)[C@@H](O)[C@@H](OC)C(=O)[C@H](C)C[C@H](C)/C=C/C=C/C=C/1C`, for which the “cell viability (log2)” value reads like this: under setting [9], -0.93 (active); under setting [10], -0.714 (active); under setting [11], -0.852 (active); under setting [12], -0.724 (active); under setting [13], -0.888 (active); under setting [14], -0.755 (active). The “cell viability (log2)” value was -0.837 (active) under setting [15]; -0.688 (active) under setting [16]; -0.983 (active) under setting [17]; -0.734 (active) under setting [18]; -1.05 (active) under setting [19]; -0.738 (active) under setting [20].

On to `CO[C@H]1C[C@@H]2CC[C@@H](C)[C@@](O)(O2)C(=O)C(=O)N2CCCC[C@H]2C(=O)O[C@H]([C@H](C)C[C@@H]2CC[C@@H](OCCO)[C@H](OC)C2)CC(=O)[C@H](C)/C=C(\C)[C@@H](O)[C@@H](OC)C(=O)[C@H](C)C[C@H](C)/C=C/C=C/C=C/1C`, for which the “cell viability (log2)” value under setting [9] is -0.823 (active); the “cell viability (log2)” value under setting [10] is -0.667 (active); the “cell viability (log2)” value under setting [11] was -0.931 (active); the “cell viability (log2)” value under setting [12] is -0.779 (active); the “cell viability (log2)” value under setting [13] was -0.921 (active); the “cell viability (log2)” value under setting [14] was -0.761 (active). The “cell viability (log2)” value was -0.899 (active) under setting [15]; -0.779 (active) under setting [16]; -1.09 (active) under setting [17]; -0.731 (active) under setting [18]; -0.943 (active) under setting [19]; -0.733 (active) under setting [20].

Take `CO[C@H]1C[C@@H]2CC[C@@H](C)[C@@](O)(O2)C(=O)C(=O)N2CCCC[C@H]2C(=O)O[C@H]([C@H](C)C[C@@H]2CC[C@@H](O)[C@H](OC)C2)CC(=O)[C@H](C)/C=C(\C)[C@@H](O)[C@@H](OC)C(=O)[C@H](C)C[C@H](C)/C=C/C=C/C=C/1C`: the “cell viability (log2)” value reads like this: under setting [9], -0.737 (active); under setting [10], -0.644 (active); under setting [11], -0.758 (active); under setting [12], -0.612 (active); under setting [13], -0.692 (active); under setting [14], -0.65 (active). For the same compound, the “cell viability (log2)” value was -0.692 (active) under setting [15]; -0.756 (active) under setting [16]; -0.726 (active) under setting [17]; -0.651 (active) under setting [18]; -0.719 (active) under setting [19]; -0.63 (active) under setting [20].

For `O=C(O)CSc1nnc(COc2ccccc2)n1-c1ccc(Cl)cc1`, the “cell viability (log2)” value under setting [5] was 0.0719, the “cell viability (log2)” value under setting [6] was -0.0199, the “cell viability (log2)” value under setting [7] was 0.0305 and the “cell viability (log2)” value under setting [8] was 0.0659.

As for `CC1(C)C=CC(=O)[C@@]2(C)C1CC(=O)[C@]1(C)C2CC[C@@]2(C)[C@H](c3ccoc3)OC(=O)C3OC321` (stereo not given in full), the “cell viability (log2)” value under setting [5] is 0.0164, the “cell viability (log2)” value under setting [6] is 0.0615, the “cell viability (log2)” value under setting [7] was 0.135 and the “cell viability (log2)” value under setting [8] is 0.0703.

With `C=C(O)CCC/C=C\C[C@@H]1[C@@H](/C=C/[C@H](O)C2Cc3ccccc3C2)[C@@H](F)C[C@@H]1O`, the “cell viability (log2)” value is 0.175 under setting [1], 0.154 under setting [2], 0.111 under setting [3] and 0.184 under setting [4].

As to `Cc1ccc2c(c1)C(N1CCN(C)CC1)=Nc1cccnc1N2`, the “cell viability (log2)” value is 0.144 under setting [1], 0.13 under setting [2], 0.0813 under setting [3] and 0.0355 under setting [4].

On to `CC1(C)C=Cc2cc3ccc(=O)oc3cc2O1`, for which the “cell viability (log2)” value is 0.0334 under setting [5], 0.0455 under setting [6], 0.0429 under setting [7] and 0.132 under setting [8].

Take `Cc1ccc(C(=O)NCc2ccc3c(c2)OCO3)cc1`: the “cell viability (log2)” value reads like this: under setting [5], 0.0742; under setting [6], -0.0061; under setting [7], 0.0676; under setting [8], 0.0498.

In the case of `COc1ccccc1/C=C1\SC(=S)N(C2CCS(=O)(=O)C2)C1=O` (stereo not given), the “cell viability (log2)” value reads like this: under setting [5], 0.0633; under setting [6], 0.0907; under setting [7], 0.0733; under setting [8], 0.0539.

With `COc1ccc(OC)c(CN2CCN(Cc3cccnc3)CC2)c1`, the “cell viability (log2)” value reads like this: under setting [5], 0.114; under setting [6], 0.038; under setting [7], 0.0976; under setting [8], -0.0472.

As for `N/C(=N/c1nc2ccccc2o1)NC(=O)Nc1ccccc1`, the “cell viability (log2)” value is 0.05 under setting [5], 0.11 under setting [6], 0.0784 under setting [7] and 0.171 under setting [8].

On to `NCC1COc2ccccc2O1` (stereo not given), for which the “cell viability (log2)” value reads like this: under setting [5], 0.104; under setting [6], -0.0116; under setting [7], 0.0686; under setting [8], 0.0513.

As for `COc1cccc(C=CC(=O)O)c1C(C)C`, the “cell viability (log2)” value was 0.0613 under setting [5], 0.0863 under setting [6], 0.0736 under setting [7] and 0.0985 under setting [8].

Take `CCC(=O)OC1[C@@H]2CC3=C4CC(=O)O[C@@H](c5ccoc5)[C@]4(C)CCC3[C@@](C)(C2=O)[C@@H](CC(=O)OC)C1(C)C` (stereo not given in full): the “cell viability (log2)” value reads like this: under setting [5], 0.0873; under setting [6], -0.00184; under setting [7], 0.0649; under setting [8], 0.122.

Regarding `NCCC(=O)N[C@@H](Cc1cnc[nH]1)C(=O)O`, the “cell viability (log2)” value by setting is: under setting [5], 0.026; under setting [6], 0.0201; under setting [7], 0.0679; under setting [8], 0.084.

Take `CC(C)n1c(/C=C/C(O)CC(O)CC(=O)O)c(-c2ccc(F)cc2)c2ccccc21` (stereo not given): the “cell viability (log2)” value under setting [9] is 0.107; the “cell viability (log2)” value under setting [10] was 0.0332; the “cell viability (log2)” value under setting [11] was 0.201; the “cell viability (log2)” value under setting [12] is 0.108; the “cell viability (log2)” value under setting [13] is 0.169; the “cell viability (log2)” value under setting [14] is 0.0801. Further, the “cell viability (log2)” value reads like this: under setting [15], 0.0218; under setting [16], -0.0661; under setting [17], -0.668 (active); under setting [18], -0.538 (active); under setting [19], -2.7 (active); under setting [20], -1.87 (active).

Regarding `CC(C)c1c(C(=O)Nc2ccccc2)c(-c2ccccc2)c(-c2ccc(F)cc2)n1CC[C@@H](O)C[C@@H](O)CC(=O)O`, the “cell viability (log2)” value was 0.091 under setting [5], 0.0242 under setting [6], 0.147 under setting [7] and -0.0132 under setting [8].

In the case of `O=C(O)C[C@H](O)C[C@H](O)/C=C/c1c(C2CC2)nc2ccccc2c1-c1ccc(F)cc1`, the “cell viability (log2)” value under setting [9] was 0.0626; the “cell viability (log2)” value under setting [10] is -0.0656; the “cell viability (log2)” value under setting [11] was -0.114; the “cell viability (log2)” value under setting [12] was -0.0155; the “cell viability (log2)” value under setting [13] was -0.533 (active); the “cell viability (log2)” value under setting [14] is -0.345 (active). Also, the “cell viability (log2)” value runs as follows: under setting [15], -1.53 (active); under setting [16], -0.986 (active); under setting [17], -2.09 (active); under setting [18], -1.25 (active); under setting [19], -3.51 (active); under setting [20], -3.56 (active).
